Assay [1] has as its target Cellular tumor antigen p53 (Homo sapiens) (UniProt P04637). Kind of assay: Primary qHTS for small molecule compounds that upregulate eGFP-tagged delta133p53alpha (in N-terminal) cells. (AID 2060322). Also: nearly all actives have a fitted effect of over 75% in size. Also: potency is read from the fitted curve at half-maximal effect.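 As to activation: cells pre-induced with doxycycline then dosed without doxycycline; series mostly up to about 56 µM; 0% = DMSO vehicle and 100% = reference activator.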 The note with it: NCI-H358 eGFP-delta133p53alpha fluorescence, 24 h; activation: stronger effect = higher value. The procedure, abridged:
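NCI-H358 cells pre-induced 24 h with 10 ng/ml doxycycline for eGFP-delta133p53alpha, plated dox-free and exposed 24 h at 37C to titrated compounds. Fixed, Hoechst-stained; gated GFP peak intensity by laser scanning cytometry, normalized to DMSO (0%) and 57.5 uM 5-azacytidine (100%).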
In general terms: qHTS replaces the single test concentration by a dilution series.

For assay [2], the target named is Aldehyde dehydrogenase, mitochondrial (Homo sapiens) (UniProt P05091). Kind of assay: qHTS for Inhibitors of the Aldehyde Dehydrogenase Family (ALDH2) Primary screen (AID 2061308).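 Also: plate controls were vehicle for no effect and reference inhibitor for full effect; nearly all actives have a fitted effect of over 55% in size.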
The target of assay [3] is Retinaldehyde dehydrogenase 3 (Homo sapiens) (UniProt P47895). Kind of assay: qHTS for Inhibitors of the Aldehyde Dehydrogenase Family (ALDH1A3) Primary screen (AID 2061315).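 Also: plate controls were DMSO vehicle for no effect and reference inhibitor for full effect.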

Drawing on PubChem BioAssay (NCATS), this text covers activation and Potency for nine molecules.

Inconclusive results are not listed. A number with no mark means an inactive call. The source made the active and inactive calls. Calls follow the shape of the dose curve; as a rule, active = well fitted curve in the direction sought with a large enough effect; inconclusive = small, poorly fitted or top-dose-only effect, or another doubt; inactive = no such curve, though single readings can be large; an effect the other way counts as inactive or inconclusive.

Chain of Cellular tumor antigen p53 (Homo sapiens) (P04637 whole entry, looked up): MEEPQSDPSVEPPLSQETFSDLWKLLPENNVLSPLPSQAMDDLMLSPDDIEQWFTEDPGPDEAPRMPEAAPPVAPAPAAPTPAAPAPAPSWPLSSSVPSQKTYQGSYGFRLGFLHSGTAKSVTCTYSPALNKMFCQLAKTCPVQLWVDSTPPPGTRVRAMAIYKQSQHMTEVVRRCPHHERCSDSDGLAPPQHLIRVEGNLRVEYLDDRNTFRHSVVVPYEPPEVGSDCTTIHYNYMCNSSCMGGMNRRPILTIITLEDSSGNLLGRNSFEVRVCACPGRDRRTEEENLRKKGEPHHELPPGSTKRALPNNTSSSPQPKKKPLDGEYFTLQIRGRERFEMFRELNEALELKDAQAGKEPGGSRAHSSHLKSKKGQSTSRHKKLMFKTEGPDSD

Consider `CC(=O)c1c(O)cc2c(c1C)C(=O)CC(O)C2` (configuration not stated), for which, in assay [1], the activation is -14.5%. For the same molecule, the Potency result in assay [2] and in assay [3] was “inactive” each time.
With `CN1c2ccccc2C(=O)N2CCC3c4ccccc4NC3C21` (configuration not stated), the Potency in assay [1] was 1.66 µM (active). Moreover, the Potency result in assay [2] and in assay [3] was “inactive” each time.
As to `Cc1ccc(Nc2nnc(-c3ccc([N+](=O)[O-])cc3)o2)cc1Cl`, the activation in assay [1] was 9.82%. The Potency result in assay [2] and in assay [3] was “inactive” in each case.
For `CC(=O)O[C@H]1[C@H](C)[C@@H](O)[C@H]2[C@@H]1C=C(C(=O)O)[C@H]1C[C@@H]3[C@H]([C@H]21)[C@H]1C(=O)O[C@@H]2CC[C@@]3(C)O[C@]1(O)[C@@H]2C`, the activation in assay [1] is -11.5%. The Potency result in assay [2] and in assay [3] was “inactive” each time.
With `CC(=O)O[C@H]1[C@H](O[C@H]2[C@@H]3C=CO[C@@H](O[C@@H]4O[C@H](CO)[C@@H](O)[C@H](O)[C@H]4O)[C@@H]3[C@@]3(CO)O[C@@H]23)O[C@@H](C)[C@H](OC(=O)/C=C/c2ccccc2)[C@H]1OC(=O)/C=C/c1ccccc1`, the activation in assay [1] is -7.63%. The Potency entry in assay [2] and in assay [3] was “inactive” each time.
As to `COc1cc2c(cc1OC)[C@@H]1[C@H](O)[C@@H](OC)C=C3CCN(C2)[C@H]31`, the Potency in assay [1] was 16.6 µM (active). Further, the Potency result in assay [2] and in assay [3] was “inactive” throughout.
Turning to `C=C1CCC2C(C)(C)C(O)CCC2(C)C1CCC(C)CCO` (configuration not stated), the activation in assay [1] was 6.25%. Moreover, the Potency result in assay [2] and in assay [3] was “inactive” throughout.
Regarding `CC(=O)O[C@H]1C[C@@H](O)C(C)(C)C2C[C@@H](OC(C)=O)[C@]3(C)C(CC[C@@]4(C)[C@H](c5ccoc5)OC(=O)[C@H]5O[C@]543)[C@]21C` (some centres not stated), the activation in assay [1] was 11.6%. The Potency result in assay [2] and in assay [3] was “inactive” throughout.
In the case of `CC(=O)N[C@H]1[C@H](O[C@H]2CC[C@@]3(C)C(CC[C@]4(C)C3CC=C3C5CC(C)(C)CC[C@]5(C(=O)O)[C@H](O)C[C@]34C)C2(C)C)O[C@H](CO[C@@H]2OC[C@H](O)[C@H](O)[C@H]2O[C@@H]2OC[C@@H](O)[C@H](O)[C@H]2O)[C@@H](O)[C@@H]1O` (some centres not stated), the activation in assay [1] was -19.1%. Further, the Potency result in assay [2] and in assay [3] was “inactive” each time.
